# Data reported in PubChem BioAssay.
# Values joined by “and” are separate entries in the source; they are usually repeats but may differ in a detail not shown here. Identical values can stand only once. The source holds several records for some structures; these can differ, active in one and inactive in another. Active and inactive are the calls of the source. Unless noted, no rule for the calls is given here.
# How the values were obtained:
# [1] = circadian clock period modulators, cell-based, LOPAC library, luminescence reporter (AID 2774); conditions: circadian reporter cells, at 7 µM, actives lie on both sides;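 also: values are relative to mean of DMSO wells on each plate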
# [2] = system: Hepatitis C virus NS3 helicase; experiment: HCV NS3 helicase inhibitors, primary screen, biochemical, fluorescence polarization, LOPAC1280 library (AID 687035; in the data active = inhibition above about 37%); conditions: Purified HCV NS3 helicase, Cy5-dT15 ssDNA binding fluorescence polarization; stronger effect = higher value; concentration not given here
# [3] = Cy5 fluorescence quenching or enhancement artefacts, artefact control for HCV NS3 helicase inhibitor project, biochemical, LOPAC1280 (AID 687037); conditions: Cy5-DNA-NS3h complex fluorescence interference counterscreen
# [4] = system: Aerobactin synthetase IucA (Klebsiella pneumoniae); experiment: IucA aerobactin synthetase inhibitors, biochemical, Tocris library, absorbance (AID 1345561); conditions: purified IucA enzyme assay, absorbance (OD) read-out; stronger effect = lower value;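 tested at 8 µM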;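 also: 100% = enzyme without compound and 0% = no enzyme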
# [5] = sensitizers of A549 cells to miR-34 induction, primary screen, imaging, A549 dox-inducible miR-34, nuclei and caspase counts (AID 1347080;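 active = compounds whose cell count with miR-34 switched on is under 0.7 times the count with it off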); conditions: A549 miR-34 inducible, Hoechst nuclei count, 48 h
# [6] = phospholipid biosynthesis inhibitors in animal cells, primary screen, cell-based, LOPAC library, screen 4 (AID 1347384); conditions: phospholipid biosynthesis inhibition screen, at 10 µM
# [7] = viability rescue of complex I mutant cybrids, primary screen, cell-based, galactose medium, ATP luminescence (AID 1645843;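 active = z-score of at least 1.8 in each of two replicates, scored against plate mean and spread of sample wells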;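 also: positive z means more ATP and so rescue of galactose-driven cybrid death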); conditions: complex I mutant cybrid cells, 72 h, stronger effect = higher value
# [8] = hESC survival regulators, cell-based (AID 493140); conditions: human embryonic stem cell survival screen; stronger effect = higher value;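 also: cells exposed to compounds for four days before counting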
# [9] = liver-stage malaria parasite growth inhibition, primary screen, cell-based, HepG2, luciferase luminescence, HepG2 viability (AID 624349; in the data active = parasite load remaining mostly below about 12%, no sharp cut-off; inactive = mostly above about 10%;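 also: 100% = mean of DMSO negative control wells on the same plate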); conditions: P. berghei liver stage in HepG2, luciferase luminescence, concentration not given here; parasite load remaining: stronger effect = lower value; viability: measured here: HepG2 viability without parasites
# [10] = survival rescue of mitochondrial mutant cells in low glucose, primary screen, MELAS cybrids, Rieske KO mouse fibroblasts, CellTiter-Glo (AID 1508586;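 active = mean z-score across replicates of 1.96 or higher in either the MELAS or the Rieske mutant cell line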;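 also: z relative to plate mean and SD of compound and empty wells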)
# [11] = LFS_MB_P medulloblastoma growth inhibition, cell-based, chromothripsis tumors, cisplatin or BGB combos (AID 1671449; in the data active = inhibition above about 80%;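 also: cells exposed for 96 hours; 0% = vehicle DMSO and 100% = killing by high DMSO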); conditions: LFS_MB_P medulloblastoma cells
# [12] = HDN33 neuroblastoma growth inhibition, cell-based, chromothripsis tumors, cisplatin or BGB combos (AID 1671450; in the data active = inhibition above about 80%;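 also: cells exposed to compound for four days; 0% = vehicle DMSO and 100% = cell killing by high DMSO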); conditions: HDN33 neuroblastoma cells, stronger effect = higher value
# [13] = ICB984 medulloblastoma cell growth inhibition, synergistic combos for chromothripsis tumors, cisplatin or BGB combos (AID 1671451); conditions: ICB984 medulloblastoma cells, drug combinations, stronger effect = higher value;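 also: cells exposed for 96 hours before readout; 0% = vehicle DMSO and 100% = killing by high DMSO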
# [14] = HTB85 osteosarcoma cell growth inhibition, synergistic combos for chromothripsis tumors, BGB or cisplatin IC20 combos (AID 1671453; in the data active = inhibition above about 80%;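 also: cells exposed for 96 hours before readout; 0% = vehicle DMSO and 100% = high DMSO killing control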); conditions: HTB85 osteosarcoma cells, drug combinations, stronger effect = higher value
# [15] = stronger effect = lower value, cell number ratio, induced over uninduced
# [16] = measured here: relative caspase fold change +Dox/-Dox
# [17] = measured here: total cells with miR-34 induction, stronger effect = lower value
# [18] = measured here: total cells without miR-34 induction
# [19] = MELAS cybrid survival, CellTiter-Glo 48 h, stronger effect = higher value
# [20] = Rieske KO mouse fibroblast survival, CellTiter-Glo 72 h
compound,measurement,setting,value
NC(N)=NC(N)=Nc1cccc(Cl)c1,period change,[1],0.15 h (inactive)
same,inhibition,[2],-4% (inactive)
same,fluorescence ratio (interference),[3],1 (inactive)
same,remaining activity,[4],77.4% (inactive)
same,fold change,[5]; [15],0.947 (inactive) and 0.85 (inactive)
same,fold change,[5]; [16],1.12 and 1.01
same,cell count,[5]; [17],10300 and 7530
same,cell count,[5]; [18],10900 and 8860
same,outcome,[6],inactive
same,z-score,[7],-0.165 (inactive) and -0.935 (inactive)
N[C@H](C(=O)O)c1cc(O)cc(O)c1,period change,[1],0.11 h (inactive)
same,inhibition,[2],-1% (inactive)
same,fluorescence ratio (interference),[3],1.1 (inactive)
same,remaining activity,[4],115% (inactive)
same,fold change,[5]; [15],1.01 (inactive) and 0.963 (inactive)
same,fold change,[5]; [16],1.04 and 0.77
same,cell count,[5]; [17],10300 and 8780
same,cell count,[5]; [18],10200 and 9120
same,outcome,[6],inactive
same,z-score,[7],0.215 (inactive) and -0.05 (inactive)
COc1cc2c(CCNC(C)=O)c[nH]c2cc1Cl,period change,[1],-0.08 h (inactive)
same,inhibition,[2],-1% (inactive)
same,fluorescence ratio (interference),[3],1 (inactive)
same,remaining activity,[4],94.8% (inactive)
same,fold change,[5]; [15],1.06 (inactive) and 0.902 (inactive)
same,fold change,[5]; [16],2.61 and 0.855
same,cell count,[5]; [17],9840 and 8550
same,cell count,[5]; [18],9250 and 9470
same,outcome,[6],inactive
same,z-score,[7],0.525 (inactive) and -0.185 (inactive)
COc1ccc(NC(=O)c2ccc(-c3ccc(-c4noc(C)n4)cc3C)cc2)cc1N1CCN(C)CC1,period change,[1],0.065 h (inactive)
same,inhibition,[2],-3% (inactive)
same,fluorescence ratio (interference),[3],0.9 (inactive)
same,remaining activity,[4],119% (inactive)
same,fold change,[5]; [15],0.954 (inactive) and 1.08 (inactive)
same,fold change,[5]; [16],0.805 and 0.587
same,cell count,[5]; [17],510 and 1390
same,cell count,[5]; [18],535 and 1290
same,outcome,[6],inactive
same,z-score,[7],-1.29 (inactive) and -0.715 (inactive)
CCCCCCCC/C=C\CCCCCCCC(=O)NCCO,period change,[1],0.02 h (inactive)
same,inhibition,[2],-1% (inactive)
same,fluorescence ratio (interference),[3],1 (inactive)
same,remaining activity,[4],112% (inactive)
same,fold change,[5]; [15],1.03 (inactive) and 1.01 (inactive) and 0.976 (inactive)
same,fold change,[5]; [16],0.948 and 0.828 and 0.812
same,cell count,[5]; [17],10400 and 5960 and 9000
same,cell count,[5]; [18],10100 and 5900 and 9210
same,outcome,[6],inactive
same,z-score,[7],-1.28 (inactive) and -0.79 (inactive)
N=C(N)SCCc1cnc[nH]1,period change,[1],0.045 h (inactive)
same,inhibition,[2],-3% (inactive)
same,fluorescence ratio (interference),[3],1 (inactive)
same,remaining activity,[4],120% (inactive)
same,fold change,[5]; [15],0.923 (inactive) and 0.986 (inactive)
same,fold change,[5]; [16],1.08 and 0.938
same,cell count,[5]; [17],8720 and 7870
same,cell count,[5]; [18],9460 and 7980
same,outcome,[6],inactive
same,z-score,[7],0.08 (inactive) and 0.435 (inactive)
CCCc1c(-c2ccc(O)cc2)nn(-c2ccc(O)cc2)c1-c1ccc(O)cc1,period change,[1],0.165 h (inactive)
same,inhibition,[2],-1% (inactive)
same,fluorescence ratio (interference),[3],1 (inactive)
same,remaining activity,[4],109% (inactive)
same,fold change,[5]; [15],1.09 (inactive) and 0.887 (inactive) and 1.03 (inactive)
same,fold change,[5]; [16],1.1 and 0.322 and 0.755
same,cell count,[5]; [17],8030 and 5050 and 7250
same,cell count,[5]; [18],7380 and 5690 and 7020
same,outcome,[6],inactive
same,z-score,[7],1.27 (inactive) and 1.6 (inactive)
O=C(O)c1cc(=O)c2c(Cl)cc(Cl)cc2[nH]1,period change,[1],-0.065 h (inactive)
same,inhibition,[2],-1% (inactive)
same,fluorescence ratio (interference),[3],1 (inactive)
same,remaining activity,[4],90.4% (inactive)
same,fold change,[5]; [15],0.981 (inactive) and 0.957 (inactive)
same,fold change,[5]; [16],0.527 and 0.88
same,cell count,[5]; [17],10000 and 8540
same,cell count,[5]; [18],10200 and 8930
same,outcome,[6],inactive
same,z-score,[7],0.135 (inactive) and -0.315 (inactive)
COC1(C2=NCCN2)COc2ccccc2O1 (stereo not given),period change,[1],0.04 h (inactive)
same,inhibition,[2],-3% (inactive)
same,fluorescence ratio (interference),[3],0.9 (inactive)
same,remaining activity,[4],126% (inactive)
same,fold change,[5]; [15],0.986 (inactive) and 0.983 (inactive)
same,fold change,[5]; [16],1.8 and 0.411
same,cell count,[5]; [17],10100
same,cell count,[5]; [18],10300 and 10200
same,outcome,[6],inactive
same,z-score,[7],-0.135 (inactive) and -0.24 (inactive)
C=CCN1CCc2cc(O)c(O)cc2C(c2ccccc2)C1 (stereo not given),period change,[1],0.045 h (inactive)
same,inhibition,[2],-4% (inactive)
same,fluorescence ratio (interference),[3],0.9 (inactive)
same,remaining activity,[4],113% (inactive)
same,fold change,[5]; [15],0.956 (inactive) and 0.974 (inactive)
same,fold change,[5]; [16],1.26 and 0.531
same,cell count,[5]; [17],10300 and 8820
same,cell count,[5]; [18],10700 and 9060
same,outcome,[6],inactive
same,z-score,[7],-1.29 (inactive) and -0.785 (inactive)
Cc1cccc(/C=C/c2ccccc2)n1,period change,[1],0.01 h (inactive)
same,inhibition,[2],0% (inactive)
same,fluorescence ratio (interference),[3],1 (inactive)
same,remaining activity,[4],108% (inactive)
same,fold change,[5]; [15],0.995 (inactive) and 0.915 (inactive)
same,fold change,[5]; [16],1.79 and 0.591
same,cell count,[5]; [17],9190 and 8490
same,cell count,[5]; [18],9240 and 9280
same,outcome,[6],inactive
same,z-score,[7],1.12 (inactive) and 0.09 (inactive)
CNC(=O)c1cc2c(cn1)[nH]c1ccccc12,period change,[1],-0.24 h (inactive)
same,inhibition,[2],0% (inactive)
same,fluorescence ratio (interference),[3],1 (inactive)
same,remaining activity,[4],99.6% (inactive)
same,fold change,[5]; [15],0.95 (inactive) and 0.891 (inactive)
same,fold change,[5]; [16],1.84 and 0.981
same,cell count,[5]; [17],8950 and 7610
same,cell count,[5]; [18],9420 and 8540
same,outcome,[6],inactive
same,z-score,[7],2.76 (active) and 1.85 (inactive)
O=c1onc2cnc3ccccc3n12,period change,[1],0.13 h (inactive)
same,inhibition,[2],0% (inactive)
same,fluorescence ratio (interference),[3],1 (inactive)
same,remaining activity,[4],108% (inactive)
same,fold change,[5]; [15],1.09 (inactive) and 0.945 (inactive) and 0.946 (inactive)
same,fold change,[5]; [16],1.29 and 1.08 and 0.805
same,cell count,[5]; [17],8010 and 5220 and 7630
same,cell count,[5]; [18],7350 and 5530 and 8060
same,outcome,[6],inactive
same,z-score,[7],0.125 (inactive) and 0.635 (inactive)
O=C(NCCNCC(O)COc1ccc(O)cc1)N1CCOCC1 (stereo not given),period change,[1],-0.145 h (inactive)
same,survival,[8],3.92 (inactive)
same,parasite load remaining,[9],67.2% (inactive) and 53.1% (inactive)
same,viability,[9],92.7% and 101%
same,remaining activity,[4],86.3% (inactive)
same,fold change,[5]; [15],0.933 (inactive) and 0.982 (inactive) and 0.986 (inactive)
same,fold change,[5]; [16],1.12 and 0.678 and 0.984
same,cell count,[5]; [17],9570 and 9500 and 10300
same,cell count,[5]; [18],10300 and 9670 and 10400
same,z-score,[10]; [19],0.558 (inactive) and 0.821 (inactive)
same,z-score,[10]; [20],-0.323 and 0.721
same,z-score,[7],1.45 (inactive) and 0.315 (inactive)
O=C(Nc1ccncc1)c1cc([N+](=O)[O-])ccc1Cl,inhibition,[2],0% (inactive)
same,fluorescence ratio (interference),[3],1 (inactive)
same,remaining activity,[4],127% (inactive)
same,outcome,[6],inactive
same,z-score,[10]; [19],0.0073 (inactive)
same,z-score,[10]; [20],-0.438
same,z-score,[7],-1.12 (inactive) and -0.63 (inactive)
same,inhibition,"[11]; at 0.5 µM, stronger effect = higher value",-6.15% (inactive)
same,inhibition,"[11]; measured here: combination with BGB IC20, at 0.005 µM",-50.3%
same,inhibition,"[11]; measured here: combination with BGB IC40, at 0.005 µM",-79.8%
same,inhibition,"[11]; measured here: combination with BGB IC40, at 0.05 µM",-56.1%
same,inhibition,"[11]; measured here: combination with cisplatin, at 0.5 µM, stronger effect = higher value",-30.4%
same,inhibition,"[11]; measured here: combination with cisplatin, at 5 µM, stronger effect = higher value",-22.9%
same,inhibition,"[12]; BGB combo, at 5 µM",-13.6%
same,inhibition,[12]; at 0.5 µM,1.6% (inactive)
same,inhibition,"[12]; cisplatin combo, at 5 µM",3.19%
same,inhibition,"[12]; measured here: with BGB IC20 combination, at 0.5 µM",-13.6%
same,inhibition,"[12]; measured here: with cisplatin IC20 combination, at 0.5 µM",24.4%
same,inhibition,"[12]; single agent, at 5 µM",-14.1%
same,inhibition,"[13]; BGB IC20 combo, at 0.005 µM",-18%
same,inhibition,"[13]; BGB IC40 combo, at 0.005 µM",-35.6%
same,inhibition,"[13]; BGB IC40 combo, at 0.05 µM",0.746%
same,inhibition,[13]; at 0.5 µM,-34.7% (inactive)
same,inhibition,"[13]; cisplatin combo, at 0.05 µM",-4.27%
same,inhibition,"[13]; cisplatin combo, at 0.5 µM",-45.9%
same,inhibition,"[13]; cisplatin combo, at 5 µM",-23.5%
same,inhibition,"[13]; measured here: 5 uM single agent, at 5 µM",-11.4%
same,inhibition,[14]; at 0.5 µM,-15.1% (inactive)
same,inhibition,"[14]; measured here: with BGB IC20, at 0.5 µM",-10.2%
same,inhibition,"[14]; measured here: with BGB IC20, at 5 µM",1.89%
same,inhibition,"[14]; measured here: with cisplatin IC20, at 0.5 µM",-20.9%
same,inhibition,"[14]; measured here: with cisplatin IC20, at 5 µM",-16.5%
same,inhibition,"[14]; single agent, at 5 µM",-8.5%
